In PubChem BioAssay AID1159580 (chemical genetic matrix, 2015):
Where “and” joins values, the source holds several entries; their conditions need not be identical. Identical values can stand only once. Among all 5,500 compounds or so, about 2,000 (36%) were called active. Inconclusive results (about 18%) are left out. Cut-off read from the data, not from the text of the source: active = normalized growth mostly below about 0.91 (no sharp cut-off); inconclusive = no clear call, values can overlap the other calls; inactive = mostly above about 0.92. Some of the results follow.

Assay: chemical genetic growth profiling, strain panel (AID 1159580);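 note: tested at 20 µM; growth read once vehicle control cultures reached saturation at 30 °C; 1 = growth at the plate median or of vehicle wells; lower values mean less growth of the strain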
Conditions: growth OD
[1] = S. cerevisiae deletion strains, locus YAL013W, strain DEP1, stronger effect = lower value
[2] = S. cerevisiae deletion strains, locus YBR229C, strain ROT2, stronger effect = lower value
[3] = S. cerevisiae deletion strains, locus YDL101C, strain DUN1, stronger effect = lower value
[4] = S. cerevisiae deletion strains, locus YDL134C, strain PPH21, stronger effect = lower value
[5] = S. cerevisiae deletion strains, locus YDR150W, strain NUM1, stronger effect = lower value
[6] = S. cerevisiae deletion strains, locus YEL061C, strain CIN8, stronger effect = lower value
[7] = S. cerevisiae deletion strains, locus YGR078C, strain PAC10, stronger effect = lower value
[8] = S. cerevisiae deletion strains, locus YGR229C, strain SMI1, stronger effect = lower value
[9] = S. cerevisiae deletion strains, locus YHR030C, strain SLT2, stronger effect = lower value
[10] = S. cerevisiae deletion strains, locus YHR087W, strain rtc3, stronger effect = lower value
[11] = S. cerevisiae deletion strains, locus YJR043C, strain POL32, stronger effect = lower value
[12] = S. cerevisiae deletion strains, locus YJR075W, strain HOC1, stronger effect = lower value
[13] = S. cerevisiae deletion strains, locus YLR039C, strain RIC1, stronger effect = lower value
[14] = S. cerevisiae deletion strains, locus YLR058C, strain SHM2 (second series), stronger effect = lower value
[15] = S. cerevisiae deletion strains, locus YLR085C, strain ARP6, stronger effect = lower value
[16] = S. cerevisiae deletion strains, locus YLR262C, strain YPT6, stronger effect = lower value
[17] = S. cerevisiae deletion strains, locus YML094W, strain GIM5, stronger effect = lower value
[18] = S. cerevisiae deletion strains, locus YMR219W, strain ESC1, stronger effect = lower value
[19] = S. cerevisiae deletion strains, locus YNL153C, strain GIM3, stronger effect = lower value
[20] = S. cerevisiae deletion strains, locus YNL298W, strain CLA4 (second series), stronger effect = lower value
[21] = S. cerevisiae deletion strains, locus YNL322C, strain KRE1, stronger effect = lower value
[22] = S. cerevisiae deletion strains, locus YNR030W, strain Alg12, stronger effect = lower value
[23] = S. cerevisiae deletion strains, locus YPL055C, strain LGE1, stronger effect = lower value
[24] = S. cerevisiae deletion strains, locus YPL241C, strain CIN2, stronger effect = lower value
[25] = S. cerevisiae deletion strains, locus YPR135W, strain CTF4, stronger effect = lower value
[26] = S. cerevisiae deletion strains, locus YKL190W, strain CNB1, stronger effect = lower value
[27] = S. cerevisiae deletion strains, locus YMR263W, strain SAP30, stronger effect = lower value
[28] = S. cerevisiae deletion strains, locus YMR307W, strain GAS1, stronger effect = lower value

Measured: normalized growth

O=C(/C=N\Nc1ccccc1)Nc1ccccc1C(=O)O
inactive: [1] 0.975 | [2] 0.98 | [3] 0.99 | [4] 0.99 | [5] 0.883 | [6] 0.986 | [8] 1.02 | [9] 0.716 | [10] 0.92 | S. cerevisiae deletion strains, locus YJL187C, strain SWE1, stronger effect = lower value 0.983 | [11] 0.989 | [12] 0.953 | [14] 0.97 | [17] 0.922 | [18] 0.976 | [19] 0.965 | [20] 0.93 | [21] 0.982 | [22] 0.958 | [23] 0.86 | [25] 0.812
active: [7] 0.92 | [13] 0.297 | [15] 0.666 | [16] 0.242 | [24] 0.792

O=C(COC(=O)c1ccccc1Nc1cccc(F)c1)c1ccccc1
inactive: [1] 0.98 | [2] 0.994 | [3] 1.01 | [4] 0.997 | [5] 1.01 | [6] 0.989 | [7] 0.982 | [9] 0.93 | [10] 1 | [11] 0.986 | [12] 1.03 | [26] 0.989 | [13] 1.01 | [14] 0.989 | [15] 0.916 | [16] 1.02 | [17] 0.996 | [18] 0.997 | [27] 0.997 | [28] 0.882 | S. cerevisiae deletion strains, locus YNL128W, strain TEP1, stronger effect = lower value 0.987 | [19] 0.99 | [20] 0.97 | [21] 0.981 | [22] 0.978 | [23] 1.01 | [24] 0.96 | [25] 1.01

O=C(O)c1cccnc1Nc1cccc(C(F)(F)F)c1
inactive: [1] 0.97 | S. cerevisiae deletion strains, locus YAL040C, strain CLN3, stronger effect = lower value 1.02 | S. cerevisiae deletion strains, locus YBR021W, strain FUR4, stronger effect = lower value 0.922 | [2] 0.964 | S. cerevisiae deletion strains, locus YCL029C, strain bik1, stronger effect = lower value 0.944 | S. cerevisiae deletion strains, locus YCL061C, strain MRC1 (second series), stronger effect = lower value 1 | S. cerevisiae deletion strains, locus YDL035C, strain GPR1, stronger effect = lower value 0.984 | S. cerevisiae deletion strains, locus YDL074C, strain BRE1, stronger effect = lower value 0.999 | [3] 0.981 | [4] 0.946 | S. cerevisiae deletion strains, locus YDL192W, strain arf1, stronger effect = lower value 0.942 | S. cerevisiae deletion strains, locus YDR101C, strain arx1, stronger effect = lower value 0.967 | [5] 0.975 | S. cerevisiae deletion strains, locus YDR162C, strain NBP2, stronger effect = lower value 0.968 | S. cerevisiae deletion strains, locus YDR318W, strain mcm21, stronger effect = lower value 0.953 | S. cerevisiae deletion strains, locus YDR363W, strain ESC2, stronger effect = lower value 1 | S. cerevisiae deletion strains, locus YDR388W, stronger effect = lower value 0.941 | S. cerevisiae deletion strains, locus YDR502C, strain sam2, stronger effect = lower value 0.963 | [6] 0.972 | S. cerevisiae deletion strains, locus YER002W, strain NOP16, stronger effect = lower value 0.973 | S. cerevisiae deletion strains, locus YER110C, stronger effect = lower value 0.954 | S. cerevisiae deletion strains, locus YER155C, strain BEM2, stronger effect = lower value 0.931 | S. cerevisiae deletion strains, locus YER167W, strain BCK2, stronger effect = lower value 0.957 | S. cerevisiae deletion strains, locus YGL078C, strain dbp3, stronger effect = lower value 0.943 | S. cerevisiae deletion strains, locus YGL086W, strain mad1, stronger effect = lower value 0.963 | S. cerevisiae deletion strains, locus YGL248W, strain PDE1, stronger effect = lower value 0.989 | S. cerevisiae deletion strains, locus YGR135W, strain pre9, stronger effect = lower value 0.95 | [8] 0.978 | S. cerevisiae deletion strains, locus YGR252W, strain gcn5, stronger effect = lower value 0.911 | [9] 0.949 | S. cerevisiae deletion strains, locus YHR079C, strain IRE1 (second series), stronger effect = lower value 0.942 | S. cerevisiae deletion strains, locus YHR094C, strain hxt1, stronger effect = lower value 0.941 | S. cerevisiae deletion strains, locus YHR129C, strain ARP1, stronger effect = lower value 0.953 | S. cerevisiae deletion strains, locus YHR200W, strain rpn10, stronger effect = lower value 0.945 | S. cerevisiae deletion strains, locus YIL066C, strain RNR3, stronger effect = lower value 0.973 | S. cerevisiae deletion strains, locus YIL073C, strain SPO22, stronger effect = lower value 0.954 | S. cerevisiae deletion strains, locus YIR030C, strain dcg1, stronger effect = lower value 0.939 | S. cerevisiae deletion strains, locus YJL095W, strain BCK1, stronger effect = lower value 0.996 | S. cerevisiae deletion strains, locus YJL134W, strain LCB3, stronger effect = lower value 0.953 | S. cerevisiae deletion strains, locus YJL168C, strain set2, stronger effect = lower value 0.941 | S. cerevisiae deletion strains, locus YJL187C, strain SWE1 (second series), stronger effect = lower value 1 | [11] 0.991 | [12] 0.981 and 1.02 | S. cerevisiae deletion strains, locus YKL009W, strain mrt4, stronger effect = lower value 0.944 | [26] 0.979 | S. cerevisiae deletion strains, locus YKR001C, strain vps1, stronger effect = lower value 0.949 | [13] 0.966 | S. cerevisiae deletion strains, locus YLR058C, strain SHM2, stronger effect = lower value 0.969 | S. cerevisiae deletion strains, locus YLR102C, strain apc9, stronger effect = lower value 0.938 | [16] 0.975 | S. cerevisiae deletion strains, locus YLR268W, strain sec22, stronger effect = lower value 0.978 | S. cerevisiae deletion strains, locus YLR330W, strain CHS5, stronger effect = lower value 0.943 | S. cerevisiae deletion strains, locus YLR342W, strain FKS1 (second series), stronger effect = lower value 0.936 | S. cerevisiae deletion strains, locus YLR371W, strain rom2, stronger effect = lower value 0.951 | S. cerevisiae deletion strains, locus YLR418C, strain cdc73, stronger effect = lower value 0.909 | S. cerevisiae deletion strains, locus YML016C, strain PPZ1, stronger effect = lower value 0.967 | S. cerevisiae deletion strains, locus YML032C, strain rad52, stronger effect = lower value 0.966 | S. cerevisiae deletion strains, locus YMR078C, strain ctf18, stronger effect = lower value 0.945 | S. cerevisiae deletion strains, locus YMR223W, strain ubp8, stronger effect = lower value 0.958 | [27] 0.973 | [28] 0.881 | S. cerevisiae deletion strains, locus YNL067W, strain RPL9B, stronger effect = lower value 1.02 | [19] 0.991 | S. cerevisiae deletion strains, locus YNL175C, strain NOP13, stronger effect = lower value 0.981 | S. cerevisiae deletion strains, locus YNL197C, strain WHI3, stronger effect = lower value 1 | S. cerevisiae deletion strains, locus YNL224C, strain SQS1, stronger effect = lower value 0.969 | S. cerevisiae deletion strains, locus YNL233W, strain BNI4, stronger effect = lower value 0.988 | S. cerevisiae deletion strains, locus YNL250W, strain rad50, stronger effect = lower value 0.9 | S. cerevisiae deletion strains, locus YNL298W, strain CLA4, stronger effect = lower value 0.942 | S. cerevisiae deletion strains, locus YNL307C, strain MCK1, stronger effect = lower value 0.937 | [21] 0.969 and 1.02 | S. cerevisiae deletion strains, locus YNR052C, strain pop2, stronger effect = lower value 0.949 | S. cerevisiae deletion strains, locus YOL006C, strain TOP1, stronger effect = lower value 0.99 | S. cerevisiae deletion strains, locus YOL012C, strain htz1 1.13 | S. cerevisiae deletion strains, locus YOL147C, strain pex11, stronger effect = lower value 0.935 | S. cerevisiae deletion strains, locus YOR061W, strain CKA2, stronger effect = lower value 0.974 | S. cerevisiae deletion strains, locus YOR069W, strain VPS5, stronger effect = lower value 0.956 | S. cerevisiae deletion strains, locus YOR083W, strain WHI5 (second series), stronger effect = lower value 0.992 | S. cerevisiae deletion strains, locus YOR136W, strain idh2, stronger effect = lower value 0.98 | S. cerevisiae deletion strains, locus YOR144C, strain elg1, stronger effect = lower value 0.944 | S. cerevisiae deletion strains, locus YOR184W, strain ser1, stronger effect = lower value 0.968 | S. cerevisiae deletion strains, locus YOR316C, strain cot1, stronger effect = lower value 0.931 | [23] 1.04 and 1.01 | S. cerevisiae deletion strains, locus YPR119W, strain clb2, stronger effect = lower value 0.934 | S. cerevisiae deletion strains, locus YPR163C, strain tif3, stronger effect = lower value 0.95 | S. cerevisiae deletion strains, locus YPR167C, strain met16, stronger effect = lower value 0.938 | S. cerevisiae deletion strains, strain wtn01, stronger effect = lower value 0.957 | S. cerevisiae strains, strain wild type, stronger effect = lower value 0.981
active: S. cerevisiae deletion strains, locus YDL185W, strain tfp1, stronger effect = lower value 0.896 | S. cerevisiae deletion strains, locus YIL125W, strain kgd1, stronger effect = lower value 0.919 | S. cerevisiae deletion strains, locus YKL068W, stronger effect = lower value 0.912 | S. cerevisiae deletion strains, locus YKL085W, strain MDH1 (second series), stronger effect = lower value 0.916 | S. cerevisiae deletion strains, locus YKL085W, strain MDH1, stronger effect = lower value 0.916 | S. cerevisiae deletion strains, locus YML124C, strain tub3, stronger effect = lower value 0.933 | S. cerevisiae deletion strains, locus YNL271C, strain bni1, stronger effect = lower value 0.916 | S. cerevisiae deletion strains, locus YPR141C, strain kar3, stronger effect = lower value 0.895
